According to PubChem BioAssay AID1259339 (Broad Institute, 2017):
Values without a mark were called inactive. Activity calls are given as the source filed them.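 Rule for the calls: active = fitted AC50 no higher than ten times the top tested dose (cut at about 90 µM in these data); inconclusive = flat curve with 30 to 70% signal loss, or bad fit; inactive = AC50 beyond ten times the top dose.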

Test: TruHit bead signal quenchers or artefacts – biochemical, TruHit kit, artefact control, dose response (AID 1259339)
Conditions: TruHit alphaLISA kit signal interference counterscreen; series mostly up to 80 µM; activity change, negative = signal loss: at the top concentration

SMILES	activity change, negative = signal loss	AC50
O=C(O)COc1ccc(-n2cccc2)cc1	-5.07%	–
COc1cccc(NC(=O)CN(C)C(=O)c2cc3c(s2)CCC3)c1	–	74.6 µM (active)
Cc1cccc2nc(CSCc3ccco3)cn12	–	74.7 µM (active)
Cc1cnc(C)c(N2CCN(C(=O)[C@H]3CC[C@@H](N)C3)CC2)n1	-0.624%	–
c1ccc(-c2nc(-c3ccco3)n3ccccc23)cc1	–	27.2 µM (active)
CC(C)C(CC(=O)NCc1ccco1)c1ccco1 (stereo unspecified)	–	66.5 µM (active)
CC(=O)c1ccc(NC(=O)c2noc3c2CCC3)cc1	10.7%	–
O=C(COC(=O)c1ccc(F)cc1F)Nc1ncccn1	139%	–
COc1ccc(-c2nc(C)c(C(C)=O)n2O)cc1OC	17.2%	–
O=C(Nc1nccs1)c1cc(-c2ccccn2)nc2c(Cl)cccc12	–	2.07 µM (active)
NC(=O)C1(N2CCCCC2)CCN(c2ccc(NC(=O)c3ccccc3F)cc2C(=O)O)CC1	3.56%	–
COc1c(C(=O)O)csc1Br	–	0.373 µM (active)
CCc1nccn1CCC(=O)N1C[C@H](CO)C[C@H](CN2CCCC2)C1	45.3%	–
C=CCNc1ncnc2c1CCN(C(=O)c1ccc(CSC)o1)CC2	10.8%	–
O=S(=O)(Nc1nccs1)c1ccc(-n2cccc2)cc1	–	18.8 µM (active)
NC(=O)C1(N2CCCCC2)CCN(c2ncc(NC(=O)c3ccc(Cl)cc3)cc2C(=O)O)CC1	–	81.9 µM (active)
O=C(COC(=O)c1cc(-c2cccs2)nc2ccccc12)NCc1ccco1	–	40.2 µM (active)
CCCc1cc(C(=O)N2CC[C@H]3CNC[C@H]32)n(C)n1	11.4%	–

SMILES	activity change, negative = signal loss	AC50
O=C(NCc1ccco1)c1c2c(nc3ccccc13)CCC2	–	82.4 µM (active)
NC(=O)C1(N2CCCCC2)CCN(c2ncc(NC(=O)c3ccccc3F)cc2C(=O)O)CC1	-1.2%	–
CCOC(=O)C1CCN(C(=O)CN(Cc2ccccc2)S(C)(=O)=O)CC1	25.4%	–
O=C(O)CCc1ccc(-c2cccs2)n1NC(=O)c1ccco1	–	> 160 µM
Cc1ccc(N2C(=O)c3ccccc3C2C(=O)c2ccc(O)cc2O)cc1 (stereo unspecified)	4.71%	–
CC1=CCC(C(=O)O)C(C(=O)NC2CCCCC2)C1 (stereo unspecified)	47.5%	–
Cc1ccc(-c2nnc(-c3nc(Nc4nc5ccccc5s4)c4ccccc4n3)o2)cc1	-1.3%	–
O=C(Nc1ccc(OCC(=O)N2CCOCC2)cc1)c1cncc(Br)c1	8.89%	–
C=CC(=O)N1CCCC2(CCN(CCN3CCCC3)C2=O)C1 (stereo unspecified)	8.73%	–
O=C(Nc1nccs1)c1cc(-c2ccco2)nc2ccccc12	–	29 µM (active)
C(=C\c1ccco1)/c1nc2ccccc2[nH]1	–	22.5 µM (active)
O=C(Nc1nc(-c2ccco2)c(-c2ccco2)s1)c1ccco1	–	0.98 µM (active)
COc1ccc(S(=O)(=O)N2CCOCC2)cc1NC(=O)c1cccc(-n2cccc2)c1	–	36.1 µM (active)
CC(=O)c1sc2nc(-c3ccco3)ccc2c1N	–	43.6 µM (active)
COc1ccc(S(=O)(=O)c2ccccc2)cc1NS(=O)(=O)c1cccc(C(=O)O)c1	-41.6%	–
Cn1ncc2c(NNC(=O)c3cc(O)cc(O)c3)ncnc21	3.55%	–
CCN1CCN(C(=O)c2cc(-c3ccco3)nc3ccccc23)CC1	–	> 160 µM
O=C(O)Cc1c[nH]c2cccc(O)c12	–	11.3 µM (active)
